# Compound activity (PubChem BioAssay)
# GLD-1 RNA inh – GLD-1-TGE RNA interaction inhibition (C. elegans) | Q17339 | purified GLD-1 + fluorescein TGE RNA, fluorescence polarization | hit rate 0.44% among 320,000 | inhibition, % at 5.96 µM;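 active means percent inhibition above a per-plate cutoff, the plate mean of test compounds plus 3 SD, cut at about 30% in these data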;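 further: 0% = DMSO wells with GLD-1 and probe and 100% = wells lacking GLD-1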
# Mcl1-Bid inh – Mcl-1/Bid interaction inhibition. Q07820. TR-FRET Mcl-1/Bid-Dy647 peptide binding, 1536-well. inhibition, % at 21.7 µM. hit rate 0.97% among 220,000;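 active means compounds that cut the binding signal by more than half at the single screening dose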;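 further: His-tagged Mcl-1 with europium anti-His antibody binding Bid BH3 peptide; 0% = Mcl-1 plus peptide wells and 100% = peptide-only wells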
# Target sequence (Q07820 whole entry, looked up): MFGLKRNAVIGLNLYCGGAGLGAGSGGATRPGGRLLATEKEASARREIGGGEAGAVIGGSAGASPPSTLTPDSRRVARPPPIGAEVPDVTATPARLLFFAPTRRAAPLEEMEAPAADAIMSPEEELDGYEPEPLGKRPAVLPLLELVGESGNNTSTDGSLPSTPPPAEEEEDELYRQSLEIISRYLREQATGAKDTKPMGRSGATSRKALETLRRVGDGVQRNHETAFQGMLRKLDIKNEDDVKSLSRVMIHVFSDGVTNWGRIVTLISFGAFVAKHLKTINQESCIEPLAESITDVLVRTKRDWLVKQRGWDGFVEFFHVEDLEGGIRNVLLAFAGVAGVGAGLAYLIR
# BCLXL inh – Bcl-xL (human) inhibition | Q07817 | GST-Bcl-xL / FITC-Bim BH3 peptide fluorescence polarization | inhibition, % at 10.9 µM | hit rate 0.7% among 320,000 | AID 2129;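 active means inhibition above the mean of all tested compounds plus 3 SD, cutoff set per campaign, cut at about 30% in these data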;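 further: 0% = DMSO wells and 100% = unlabeled Bim-BH3 peptide competitor; inhibitors lower millipolarization by displacing the labeled peptide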
# Target sequence (Q07817 whole entry, looked up): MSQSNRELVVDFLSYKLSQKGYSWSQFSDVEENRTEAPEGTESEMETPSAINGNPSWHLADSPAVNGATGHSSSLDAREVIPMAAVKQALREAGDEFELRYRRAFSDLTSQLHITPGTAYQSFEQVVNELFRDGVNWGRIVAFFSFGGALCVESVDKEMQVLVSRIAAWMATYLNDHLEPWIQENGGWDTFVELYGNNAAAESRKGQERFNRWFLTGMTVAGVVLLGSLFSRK
# Bim-Mcl-1 – disrupts Bim peptide binding to human Mcl-1; inhibition, % at 10 µM; hit rate 0.1% among 190,000; Bead-based flow cytometry, Bim peptide-Mcl-1 binding; in the data active means inhibition above about 40%;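 further: 0% = no compound tracer wells and 100% = peptide blocker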
# Mcl1-Noxa inh – Mcl-1/Noxa interaction inhibition. inhibition, % at 21.7 µM. TR-FRET Mcl-1/Noxa peptide binding, 2 h. hit rate 1.5% among 220,000. AID 1022;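 active means compounds that cut the protein-peptide binding signal by more than 50% relative to plate controls in a single-dose test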;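 further: His-tagged Mcl-1 with rhodamine Noxa BH3 peptide and terbium anti-His antibody; 0% = Mcl-1 plus Noxa peptide wells and 100% = peptide-only wells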
# MCL1 BIM primary – MCL1-BIM-BH3 interaction inhibition (human) | Q07820 | GST-MCL1 / FITC-Bim-BH3 fluorescence polarization | inhibition, % at 10.9 µM | hit rate 0.68% among 320,000 | AID 2057;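 active means inhibition above the mean inhibition of all tested compounds plus 3 SD, set per campaign, cut at about 40% in these data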;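 further: 0% = DMSO wells and 100% = unlabeled Bim-BH3 peptide control; higher means more loss of mP so more displacement of Bim peptide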
# An asterisk follows results filed as active; nt = not tested or not shown. Shown are actives, neighbours in structure and some others; about 2.3% of the full set was active somewhere.
SMILES,GLD-1 RNA inh,Mcl1-Bid inh,BCLXL inh,Bim-Mcl-1,Mcl1-Noxa inh,MCL1 BIM primary
CCc1ccc(S(=O)(=O)/N=C2/C=C(Sc3ncn[nH]3)C(=O)c3ccccc32)cc1,4,40,26,1,101*,32
Cc1ccc(CNC(=O)c2ccc(-n3cccc3)cc2)cc1,nt,-61,nt,3,81*,nt
O=C(c1cc(-c2ccccc2O)on1)N1CCc2ccccc2C1,9,-22,5,3,11,4
O=C(CN1CCSCC1)N1CCc2[nH]c3ccc(Br)cc3c2C1,nt,-24,nt,2,13,nt
CCc1nnc(NC(=O)c2ccc3ncsc3c2)s1,-3,56*,1,nt,41,-1
COc1ccc2c3c([nH]c2c1)C1CC2C(CC(O)C(OC)C2C(=O)O)CN1CC3 (stereo unspecified),-3,-124,40*,nt,10,41*
Cc1c(C(=O)N/N=C/c2ccc(-c3ccccc3[N+](=O)[O-])o2)sc(N)c1C#N,1,80*,10,-3,99*,3
CCOc1c(C)cnc2c1c(=O)n(CC(=O)NCC1CCCO1)c(=O)n2C (stereo unspecified),4,nt,4,nt,nt,4
O=S(=O)(Nc1ccncc1)c1cc(Cl)c(Cl)cc1Cl,-3,nt,3,nt,nt,3
COC(=O)N/N=C/c1cn(Cc2ccccc2F)c2ccccc12,8,-12,3,nt,2,-2
Cn1c2ccccc2c(=O)c2c(=O)n(C3CCCCCC3)c(C3CCCCC3)nc21,nt,89*,nt,-3,-30,nt
COc1ccc(-n2nc(C)cc2N)cc1,3,-20,1,-4,7,-1
CCc1ccc(OCCCOc2ccc(C=O)cc2)cc1,-5,49,3,-4,-14,-5
COc1cc(NS(=O)(=O)c2ccc(NC(=S)NC(=O)/C=C/c3ccc(OC)c(OC)c3)cc2)ncn1,4,-74,-1,-4,59*,-6
COc1ccc(N(C(C)=O)c2nc3ccccc3[nH]2)cc1,-2,nt,-11,nt,nt,-5
CC(C)Cc1cc(-c2ccco2)c(C#N)c(N)n1,-2,-16,4,48*,0,1
COc1cccc(-c2nn(-c3ccc(F)cc3)cc2C(=O)NCC2CCCO2)c1 (stereo unspecified),7,nt,-1,nt,nt,-7
COc1ccc(NC(=O)[C@H](C)NC(=O)C2CCN(S(=O)(=O)c3ccc(C)cc3)CC2)cc1OC,-10,nt,-5,nt,nt,-13
Cc1cc2nc(/C=C/c3nc4cc(C)c(C)cc4[nH]3)[nH]c2cc1C,-13,22,-1,nt,79*,-3
COc1ccc(Cl)cc1NC(=O)N1CCC(C)CC1,5,-15,6,-2,-6,10
COc1ccc(CNC(=O)c2cc3c(=O)n4ccccc4nc3n(Cc3cccnc3)c2=N)cc1,-5,8,19,1,59*,21
O=C(CN1C(=O)NC2(CCCC2)C1=O)Nc1ccc(C(F)(F)F)cc1,-1,nt,2,nt,nt,-7
S=C(Nc1ccc2nsnc2c1)N1CCCCCC1,18,-49,32*,-2,7,30
FC(F)(F)c1cccc(N2CCN(Cc3ccoc3)CC2)c1,6,54*,3,-1,12,7
N=c1c(C(=O)NCc2ccccc2)cc2c(=O)n3ccccc3nc2n1Cc1ccco1,-6,-17,-2,-2,58*,-1
SMILES,GLD-1 RNA inh,Mcl1-Bid inh,BCLXL inh,Bim-Mcl-1,Mcl1-Noxa inh,MCL1 BIM primary
Cc1c(C(=O)N/N=C/c2ccc(O)c(Br)c2)sc(N)c1C#N,-39,-24,-20,6,72*,-51
CCOC(=O)CCNC(C)C1COc2ccccc2O1 (stereo unspecified),-3,56*,9,3,44,1
CCN1CCN(C(c2cccs2)C(C)NC(=O)c2cccc(OC)c2OC)CC1 (stereo unspecified),5,-43,3,-5,52*,4
COc1ccccc1CNC(=O)COC(=O)c1cc(=O)c2ccccc2o1,3,nt,nt,nt,nt,nt
Cc1cc(-c2n[nH]c(=S)n2/N=C/c2cc([N+](=O)[O-])ccc2Cl)n[nH]1,nt,-87,nt,0,57*,nt
O=C(COC(=O)/C=C/c1ccccc1)NC(=O)NCc1ccccc1,6,nt,2,nt,nt,-5
Cc1ccc(NC(=O)CN2C(=O)S/C(=C\c3ccc(-c4cccc(C(=O)O)c4C)o3)C2=O)cc1C,nt,-76,nt,4,79*,nt
CC(=O)Nc1nonc1NC(=O)CSc1ccccn1,83*,-15,0,-6,5,-7
Cc1cccn2c(=O)c(C=O)c(Nc3ccccc3)nc12,7,nt,2,nt,nt,2
O=C(NNC(=O)c1cc(-c2ccncc2)nc2ccccc12)c1ccccc1O,0,nt,1,nt,nt,-3
CC(NC(=O)c1cccc(OC2CCN(C3CCN(C)CC3)CC2)c1)c1ccccc1 (stereo unspecified),3,nt,2,nt,nt,1
CC1CC(C)CN(c2ncnc3c2cnn3Cc2ccc(Cl)cc2)C1 (stereo unspecified),1,13,3,-4,64*,8
O=C(CSc1nnc(-c2ccncc2)n1-c1ccc(F)cc1)NC(=O)NCc1ccco1,2,0,1,-4,63*,6
CC(=O)Nc1sc(N/N=C\c2ccccc2)nc1-c1cccs1,2,-38,6,-37,55*,-13
CCC(C)NC(=O)C1CCC(=O)N1CCc1ccccc1 (stereo unspecified),-6,nt,1,nt,nt,17
O=C1c2ccccc2C(=O)N1CC#CCN1CCN(C(c2ccccc2)c2ccccc2)CC1,-2,62*,4,-4,22,4
O=C(NNC(=O)C1CC(=O)N(Cc2ccccc2)C1)c1ccc(F)cc1 (stereo unspecified),7,nt,0,nt,nt,-16
COc1ccc(NC(=S)NC(=O)/C=C/c2ccco2)cc1,-1,-16,6,-1,20,1
COc1cc(CNc2ccc(N3CCCC3)cc2)cc(Cl)c1OC,9,-30,17,11,72*,17
O=C(COc1ccc(Br)cc1)NCCCNC(=O)c1cnccn1,5,nt,5,nt,nt,3
COc1cc(/C=N/Nc2nc(C)nc3c2cnn3-c2ccccc2)ccc1O,nt,27,nt,7,74*,nt
Cn1c(=O)c2ncn(CC(=O)O)c2n(C)c1=O,0,6,0,nt,-11,0
C#CCOCCOCCOCCNc1nc(N2CCN(C(=O)[C@H](CCCCN)n3cc(C(N)CO)nn3)CC2)nc(N2CCN(C(=O)[C@H](CCC(=O)O)n3cc(C(N)CC(C)C)nn3)CC2)n1 (stereo partly specified),nt,13,nt,nt,15,nt
Cc1ccc(S(=O)(=O)N2CCCC2C(=O)NCc2ccncc2)cc1 (stereo unspecified),0,nt,8,nt,nt,0
CCOC(=O)N1CCN(c2c(NCCCN(CC)Cc3ccccc3)c(=O)c2=O)CC1,0,-49,0,8,77*,3
O=C(CSc1nnnn1-c1cccnc1)Nc1ccccc1F,0,nt,5,nt,nt,12
CC(C)(C)CC(=O)O/N=C(\N)c1ccncc1,1,82*,4,-5,5,-1
